Experimental findings from PubChem BioAssay (NCI) are described below.

Each structure is given as a SMILES string. About 83,000 compounds went through this panel and 20% of them were active in at least one assay; those are over-represented in the sample as a whole.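 Cells were grown in 96-well plates and exposed to the test compound at a single concentration for 48 hours; results are reported as percent growth, with values below 10 considered active.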 Calls of active or inactive are those of the source.

The experiment relates to UO-31 renal. As to the kind of experiment: NCI-60 one-dose screen, 48 h (100 = growth as untreated, 0 = no growth, -100 = all killed). As to conditions: 10 µM unless noted. The method, then:
Growth inhibition of the UO-31 human tumor cell line is measured as a screen for anti-cancer activity. Cells are grown in 96 well plates and exposed to the test compound for 48 hours. Compounds are tested at a single concentration, which is 10^-5 M for most compounds. The reported endpoint is percent growth (GI% or GIPRCNT), where numbers from 0 - 100% represent growth inhibition, and numbers from -100% - 0 represent cell death. For example, a value of 40 represents 60% growth inhibition. A value of 0 means no net growth occurred over the course of the experiment. A value of -40 indicates 40% of cells at the beginning of the experiment died by the end of the experiment. A value of -100 means all cells are dead at the end of the experiment.
NCI-60 Human Tumor Cell Lines Screen was performed using the standard one-dose NCI protocol, which is described in more detail at https://dtp.cancer.gov/discovery_development/nci-60/default.htm.
Compounds with GIPRCNT values below 10 were considered active. Activity score was based on GIPRCNT using the following formula: […]
Score is 0 for GIPRCNT values of 100 or above, 50 for GIPRCNT values of 0, and 100 for GIPRCNT values of -100.
`Cc1c(F)cccc1NC(=O)c1sc2nc3c(cc2c1N)CCCCC3`: the growth is 72.7% (inactive).
Next, `COc1ccc(CCNC=O)cc1OC`: 82.3% (inactive); `O=C(Nc1ccc(-n2ccc3c(NC(=O)c4ccccc4)ncnc32)cc1)Nc1ccc(Cl)c(C(F)(F)F)c1`: 23.5% (inactive); `COc1ccc(C2=NN(C(=O)COc3ccc(Cl)cc3)C(O)(c3cc(F)c(Cl)cc3Cl)C2)cc1OC` (stereo not given): -86.6% (active).
Next, `Nc1ncnc2c1ccn2-c1cccc(NC(=O)c2cccc(C(F)(F)F)c2)c1`: 86.4% (inactive); `Cc1cc(Nc2ccc(Cl)c(Cl)c2)nc(N)n1`: 86.2% (inactive); `NC(N)=N/N=C/c1ccc([N+](=O)[O-])cc1`: 82.6% (inactive).
For `CN1CCN(Cn2nc(-c3cc(Cl)cc(Cl)c3Cl)n(/N=C/c3ccc(Cl)cc3)c2=S)CC1`, the growth is 88% (inactive).
Take `O=c1c2ccccc2[nH]n1Cc1ccc2c(c1)OCO2`: the growth was 92.7% (inactive).
As for `Cc1c(C(C)(C)C)cc(C(C)(C)C)c2c1CN(C)CO2`, the growth was 97% (inactive).
Next, `[2H]c1nc(Nc2ncc(F)c(-c3cc(F)c4nc(C)n(C(C)C)c4c3)n2)c([2H])c([2H])c1CN1CCN(CC)CC1`: 23.1% (inactive); `CC(C)(C)NC(C1=CC(C)(C)c2ccccc2C1=O)c1ccccc1` (stereo not given): -97.4% (active); `O=C(O)c1ccc(-n2cc(/C=N/Nc3ccccc3F)c(-c3ccc(O)cc3)n2)cc1`: 49.1% (inactive).
Next, `Nc1ccc(S(=O)(=O)Nc2ccnn2-c2ccccc2)cc1`: 82.4% (inactive); `S=c1ssnc1-c1ccccn1`: -40.8% (active).
In the case of `COc1ccc2c(c1)nnc1c3cccnc3[nH]c21`, the growth is -74.1% (active).
For `COc1cc(NC(C)CCCN2C(=O)c3ccccc3C2=O)c2nc(C)ccc2c1OC` (stereo not given), the growth is 98.1% (inactive).
Next, `O=C(Nc1cccc([N+](=O)[O-])c1)Nc1cccc([N+](=O)[O-])c1`: 46.6% (inactive); `COc1ccc(-c2nnc(SCC(=O)Nc3ccc(C(=O)/C=C/c4ccccc4)cc3)o2)cc1OC`: 83.9% (inactive).
With `NS(=O)(=O)c1ccc(CCN2C(=O)/C(=C\c3ccc(Cl)cc3)C=C2c2ccc(Oc3ccccc3)cc2)cc1`, the growth was 65.8% (inactive).
Consider `COc1ccc(-c2nn(-c3ccc(NC(=O)c4cc(C(F)(F)F)cc(C(F)(F)F)c4)cc3)cc2-c2ccncc2)cc1Cl`, for which the growth is 44.6% (inactive).
For the molecule `Cc1cn(-c2cc(C(=O)Nc3cccc(-n4ccc5c(NC(=O)c6ccccc6)nccc54)c3)cc(C(F)(F)F)c2)cn1`, the growth is 15.5% (inactive).
Next, `COc1cc2c(/C=C3/C(=O)Nc4ccc(O)cc43)c(Cl)n(Cc3cc(OC)c(OC)c(OC)c3)c2cc1C`: -0.307% (active).
In the case of `CC(C)(C)C(=O)Nc1nc2c(s1)CCc1ccn(S(=O)(=O)c3ccccc3)c1-2` it was 62.7% (inactive).
For `COc1ccc(-c2nnc(NC(=O)CN3CCN(c4cc5c(cc4F)c(=O)c(C(=O)O)cn5C4CC4)CC3)s2)cc1OC`, the growth was 89.4% (inactive).
`ClC1c2ccccc2CCc2ccccc21`: the growth is 60% (inactive).
Turning to `CC(=O)CC/C=C(\C)[C@H](O)[C@H](C)C(=O)O[C@H]1C[C@H](C)C=C2C=C[C@@]3(C)O[C@@H](O)CC(=O)[C@]3(C)[C@H]21`, the growth was -28.6% (active).
Take `C=C1c2c(Cl)ccc(O)c2C(O)=C2C(=O)[C@]3(O)C(O)=C(C(N)=O)C(=O)[C@@H](N(C)C)[C@@H]3[C@@H](O)[C@H]12`: the growth was 4.78% (active).
Consider `COC(=O)c1ccc(NC(N)=NCC(C)(C)COc2ccc(C(F)(F)F)cc2)nc1`, for which the growth is 41.1% (inactive).
In the case of `COc1ccc(-n2c(-c3ccc(NC(=O)CCCl)cc3)nnc2-c2cc(OC)c(OC)c(OC)c2)cc1` it was 43.8% (inactive); in that of `CCOC(=O)n1cnc2c(Cl)ncnc21`, 97% (inactive).
In the case of `COc1cc([C@@H]2c3cc4c(cc3C(OC3O[C@@H]5COC(C)O[C@H]5[C@H](O)[C@H]3O)C3COC(=O)[C@@H]32)OCO4)cc(OC)c1O` (stereo not given in full) it was 64.3% (inactive).
With `O=C(Nc1ccc(-n2ccc3c(NC(=O)c4ccccc4)ncnc32)cc1)Nc1cccc(Cl)c1Cl`, the growth was -80.4% (active).
`CCN(CC)CCNc1ccc([N+](=O)[O-])c2sc3cc(Cl)ccc3c(=O)c12`: the growth is -79.5% (active).
For the molecule `CS(=O)(=O)Nc1cccc(-c2ccc3ncnc(Nc4cncc(Cl)c4)c3c2)c1`, the growth is 30.3% (inactive).
In the case of `Cc1[nH]c2ccc(F)cc2c1CCNC(=O)C1CCN(C(=O)c2ccc(-c3ccccc3)cc2)CC1` it was 36.5% (inactive); in that of `COc1ccccc1N1CCN(CCCOc2ccc(OCCCN3CCN(c4ccccc4OC)CC3)c(C(=O)c3cc(OC)c(OC)c(OC)c3)c2)CC1`, 102% (inactive); in that of `O=C(Cn1c2ccccc2c2ccncc21)N/N=C\c1ccc2ccccc2c1`, -28.3% (active).
Next, `COC(=O)Nc1nc2ccc(Sc3ccccc3)cc2[nH]1`: 34.6% (inactive); `CCc1c(C)c2cc3c(c(C)c2oc1=O)OCC(=O)N3`: 37.3% (inactive).
